According to PubChem BioAssay (NCI):
This is part of a sample that, as a whole, favours compounds with a hit. Of some 83,000 tested, about 20% had one in any assay.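 A percent growth of 40 corresponds to 60% growth inhibition; 0 means no net growth; -100 means all cells died. Active threshold: below 10.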 A number with no mark means an inactive call. Active and inactive are the calls of the source.

Test system: NCI-H226 lung
Experiment: NCI-60 one-dose screen, 48 h (100 = growth as untreated, 0 = no growth, -100 = all killed)
Conditions: 10 µM

| SMILES | growth |
| --- | --- |
| COc1ccc(C(=O)n2nc(CC(=O)NCc3ccccc3)nc2N)cc1 | 106% |
| NC1CCC(Nc2nc(NCc3ccc(-c4ccccc4O)nc3)c3ncn(C4CCCC4)c3n2)CC1 (stereo not given) | -3.35% (active) |
| COc1ccc(CSc2nc3cc(OC)c(OC)cc3c(=O)n2-c2ccc(OC)cc2OC)cc1 | 78.4% |
| CCCCCCN=C(N)CCCCCCCCCCC(N)=NCCCCCC | 51.6% |
| O=C(COCc1c(-c2ccccc2)no[n+]1[O-])Nc1nc(-c2ccc(Cl)cc2)cs1 | 90.4% |
| O=[N+]([O-])c1ccc2c(c1)Cc1cc(I)ccc1-2 | 97.7% |
| CN(C)CCCN(Cc1ccccc1O)C(=S)Nc1ccc(Cl)cc1 | 94.5% |
| CS(=O)(=O)Nc1ccc(Nc2c3ccccc3nc3cc(Cl)ccc23)cc1 | -4.26% (active) |
| COc1ccc(/C=C2\CCC3C(CCCC34OCCO4)C2=O)cc1 (stereo not given) | 97.8% |

Test system: NCI-H322M lung
Experiment: as above
Conditions: 10 µM

| SMILES | growth |
| --- | --- |
| COCCOC(=O)NC(=O)Nc1ccc(C(=O)c2ccc(Cl)cc2)cc1 | 57.9% |
| Cc1cnc(C=O)c2cccc([N+](=O)[O-])c12 | 103% |
| COc1ccc(-c2nc(SCC(=O)c3ccc(Br)cc3)[nH]c(=O)c2C#N)cc1 | 97.3% |
| COc1cccc2c1C(=O)c1c(O)c3c(c(O)c1C2=O)C[C@@](O)(C(=O)COC(=O)c1ccccc1)C[C@@H]3OC1CC(N)C(O)C(C)O1 (stereo not given in full) | -95.7% (active) |
| Fc1ccc2[nH]c3c(NCCCN4CCOCC4)ncnc3c2c1 | 53.6% |
| CC(C)c1[nH]nc2c(NCc3ccc(-c4ccccn4)cc3)nc(SCCN)nc12 | 10.3% |
| COc1ccc(NC(=O)CCn2cnc3c(cc(-c4ccccc4)n3-c3ccccc3)c2=O)cc1 | 109% |
| CNC(=O)c1cc(Oc2ccc(NC(=O)Nc3ccc(Cl)c(OC4CCCCC4)c3)c(F)c2)ccn1 | 75.8% |
| CCCCCCCCCCCCCCCCn1cc[n+](C)c1 | 8.28% (active) |
| O=C1/C(=C/c2cccs2)CCC/C1=C\c1cccs1 | 85.3% |
| COC(=O)C1(C(=O)OC)C2C(=O)C3C(C21)C3(C(=O)OC(C)(C)C)C(=O)OC(C)(C)C (stereo not given) | 108% |
| COc1ccc(Cn2cc3c(c2-c2ccccc2)CC(C)(C)c2cnoc2-3)cc1 | 34.1% |
| CC(C)C[C@H](NC(=O)Cn1ccc2ccccc2c1=O)B(O)O | 102% |
| Cc1cc(Nc2cccc(F)c2)nc(NCc2ccccc2)n1 | 63.2% |
| O=C(/C=C/c1ccc(Cl)cc1)c1ccc(Br)cc1 | 91.2% |
| Cc1cc2cc3c(=O)[nH]c(=O)cc-3n(CC(O)C(O)C(O)CO)c2cc1C (stereo not given) | 119% |

| SMILES | growth |
| --- | --- |
| N#Cc1cnc2ccc(NCc3cnc[nH]3)cc2c1Nc1ccc(F)c(Cl)c1 | 1.96% (active) |
| Cn1c(=O)c2[nH]c(C(O)c3ccc(Cl)cc3)nc2n(C)c1=O (stereo not given) | 111% |
| Cc1ccc(S(=O)(=O)Nc2cccc3[nH]c(C(F)(F)F)nc23)cc1 | 36.4% |
| CCCCCCCOc1cccc(/C=C2/C(=O)N=C3SCCCN32)c1 | 89.1% |
| Cc1ccc(C)c(S(=O)(=O)NC2c3ccccc3Oc3ccccc32)c1 | 88.3% |
| Nc1nc2c(nnn2C2CC(O)C(CO)O2)c(=O)[nH]1 (stereo not given) | 52% |
| Cc1nc2cc(-n3c(-c4ccc(F)cc4)nc4ccccc4c3=O)ccc2n1Cc1ccccc1 | 38.2% |
| CCN(CCCNC(=O)Cc1cc(=O)oc2cc(N(C)C)ccc12)CCNc1ccnc2cc(Cl)ccc12 | 91% |
| COc1cc(-c2nc3ccccc3[nH]2)ccc1OCC(=O)N=Nc1c(O)[nH]c2ccccc12 | 96% |
| O=C(OCc1ncc(-c2ccc(C(F)(F)F)cc2)c(NC2CCCCCC2)n1)c1c(F)c(F)c(F)c(F)c1F | 87.6% |
| COc1cc(C2=Nc3c/c(=C\c4c(O)[nH]c5ccc(Cl)cc45)ccc3=N2)cc(OC)c1OC | 57.2% |
| COc1ccc(OC)c([N+](=O)[O-])c1C=O | 101% |
| COc1ccc(-c2nnc(COc3ccc(NC(=O)Nc4cccc(C(F)(F)F)c4)cc3F)o2)cc1 | 43.4% |
| COc1ccc(C(=O)n2nc(CC(=O)NCc3ccccc3)nc2N)cc1 | 95.4% |
| NC1CCC(Nc2nc(NCc3ccc(-c4ccccc4O)nc3)c3ncn(C4CCCC4)c3n2)CC1 (stereo not given) | 10.1% |
